Assay results from PubChem BioAssay (NCATS).
A number with no mark means an inactive call. Calls come from the whole dose curve; as a rule, active = well fitted curve in the direction sought with a large enough effect; inconclusive = small, poorly fitted or top-dose-only effect, or another doubt; inactive = no such curve, though single readings can be large or run the other way.

What follows are molecules tested against Methanococcus maripaludis chaperonin (MmCpn) (UniProt Q6LX38) (assay: High-Throughput Screening for Modulators of Cytosolic Chaperonin Activity: MmCpn Primary Screen (AID 488978; note: 0% is about no effect)). Details: Purified MmCpn ATPase activity, ADP HTRF detection, 10 min; series mostly up to 76.9 µM; activity change, negative = inhibition: at the top concentration.
Sequence of Methanococcus maripaludis chaperonin (MmCpn) (Q6LX38 1-543): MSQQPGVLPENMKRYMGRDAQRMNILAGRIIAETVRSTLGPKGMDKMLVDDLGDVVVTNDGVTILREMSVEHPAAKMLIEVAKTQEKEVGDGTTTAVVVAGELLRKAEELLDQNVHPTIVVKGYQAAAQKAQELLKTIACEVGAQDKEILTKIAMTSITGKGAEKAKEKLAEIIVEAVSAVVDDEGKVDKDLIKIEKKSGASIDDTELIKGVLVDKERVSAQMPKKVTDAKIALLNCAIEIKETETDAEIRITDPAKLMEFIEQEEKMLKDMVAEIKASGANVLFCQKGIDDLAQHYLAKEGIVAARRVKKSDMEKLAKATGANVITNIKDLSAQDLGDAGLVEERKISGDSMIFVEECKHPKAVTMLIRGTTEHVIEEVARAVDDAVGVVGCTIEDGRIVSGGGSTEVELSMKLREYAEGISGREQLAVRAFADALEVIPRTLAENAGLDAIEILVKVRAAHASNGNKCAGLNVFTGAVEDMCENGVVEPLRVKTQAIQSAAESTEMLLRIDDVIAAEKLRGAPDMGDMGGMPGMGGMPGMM
From the text: Chaperonins are key components of the cellular chaperone machinery. These large complexes consist of two stacked 7-9 membered rings, each containing a central cavity. Substrates are folded within the cavity in an ATP-dependent manner. TRiC is a complex of eight different, essential proteins. As each of the genes encoding the eight subunits is essential for cell viability and no protocol has been developed to overexpress this enzyme to high levels, several groups have turned to the archaeal homolog of TRiC from Methanococcus maripaludis (MmCpn) as a model system for the study of the type II chaperonin family.
MmCpn was kindly provided by the laboratory of Judith Frydman.
1. Dispense 1.5 ul enzyme of either TriC at 100 nM or MmCpn at 50 nM final concentration.
2. Transfer 23 nl of compound to plate, incubate 5 min at RT.
3. 1.5 ul ATP at 30 uM at final concentration dispensed into plate.
4. Incubate for 10 minutes at 37C (MmCPN), 30C (TriC).
5. 3 ul of the Cisbio ADP Transcreener HTRF detection reagent prepared according to protocol dispensed into plate.
6. Incubate for 5 minutes.
7. Read using EnVision plate reader at Excitation = 320nm and Emission = 590nm, 665nm
With CC(=O)[C@H]1CC[C@H]2[C@@H]3CCC4=CC(=O)CC[C@]4(C)[C@H]3CC[C@]12C the “activity change, negative = inhibition” value was -0.525%.
In the case of OCc1ccc(-c2nn(Cc3ccccc3)c3ccccc23)o1, the “activity change, negative = inhibition” value is reported as -3.6%.
For CCCCS(=N)(=O)CCC(N)C(=O)O (stereo unspecified), the “activity change, negative = inhibition” value was -0.305%.
With COc1cc2ncnc(Nc3cccc(Cl)c3)c2cc1OC the “activity change, negative = inhibition” value was -3.2%.
With COc1cc2nc(N3CCCN(C)CC3)nc(NC3CCN(Cc4ccccc4)CC3)c2cc1OC the “activity change, negative = inhibition” value was -3.68%.
With N[C@@H](Cc1ccc(O)c(O)c1)C(=O)O the “activity change, negative = inhibition” value was 1.11%.
In the case of O=C(O)C1CCCN(CCC=C(c2ccccc2)c2ccccc2)C1 (stereo unspecified), the “activity change, negative = inhibition” value is reported as 2.34%.
In the case of NC(=O)c1ccc2[nH]ccc2c1, the “activity change, negative = inhibition” value is reported as 2.57%.
With CCN(CC)CCn1c(=O)c(Cc2ccc(OC)cc2)nc2ccccc21 the “activity change, negative = inhibition” value was -1.28%.
CC1CC2C3CCC4=CC(=O)C=C[C@]4(C)[C@@]3(F)[C@@H](O)C[C@]2(C)[C@@]1(O)C(=O)CO (stereo partly specified) was tested, and the “activity change, negative = inhibition” value was 1.12%.
CCN1CCCC1CNC(=O)c1cc(S(N)(=O)=O)ccc1OC (stereo unspecified) was tested, and the “activity change, negative = inhibition” value was 0.166%.
CC1=C(C(=O)O)N2C(=O)[C@@H](NC(=O)C(N)c3ccccc3)[C@H]2SC1 (stereo partly specified) was tested, and the “activity change, negative = inhibition” value was 0.415%.
In the case of CC(C)NCC(O)c1ccc(NS(C)(=O)=O)cc1 (stereo unspecified), the “activity change, negative = inhibition” value is reported as 0.181%.
With CCN(CC)CC#CCOC(=O)C(O)(c1ccccc1)C1CCCCC1 (stereo unspecified) the “activity change, negative = inhibition” value was 0.652%.
For NC(=O)c1cccc(N)c1, the “activity change, negative = inhibition” value was 1.56%.
With Nc1nc(N)c2nc(CNc3ccc(C(=O)NC(CCC(=O)O)C(=O)O)cc3)cnc2n1 (stereo unspecified) the “activity change, negative = inhibition” value was -3.86%.
